An excerpt weighted towards active compounds, which were near 7.1% of everything screened.
ELG1 repair inh: inhibitors of ELG1-dependent DNA repair in HEK293T cells. HEK293T ELG1-luciferase reporter, luminescence, 16 h; DNA damage induced by 5-fluorouridine. Potency, µM (top dose mostly 46.1 µM), for inactives: at the top dose activity change, negative = inhibition, most hits filed as inhibitors. hit rate 2.3% among 330,000; further: on the % scale 0 is the no-effect control and ±100 the full control effect; nearly all actives have a fitted effect of over 55% in size
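5-Fluorouridine DNA damage + compound/DMSO, 2,000 cells/well, 16 h, 37 °C/5% CO2. ONE-Glo, 30 min RT, luminescence. Readout = decrease in reporter signal.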
AT treatment: potential ataxia-telangiectasia treatments restoring KAP-1 phosphorylation; F2112 A-T fibroblasts, KAP-1 phosphorylation AlphaLISA; neocarzinostatin DNA damage 30 min before lysis; Potency, µM (titrated, usually from 57.5 µM), without a hit: at the top dose activation, hits mostly activators; hit rate 0.19% among 320,000; further: % of control where 0% means no effect; nearly all actives have a fitted effect of over 45% in size
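hTERT-immortalized A-T patient fibroblasts (F2112), 500 cells/well in OPTI-MEM, 1% FBS, got compounds for 60 min, then NCS for 30 min at 37C. Lysates were then assayed for phospho-KAP-1 by AlphaLISA (anti-pKAP1 donor, anti-KAP1 acceptor beads), 6 hr at 25C.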
MCF10A rerep: induces DNA re-replication in MCF 10a normal breast cells | MCF 10A DNA re-replication, Hoechst nuclear intensity, 48 h | Potency, µM (titrated, usually from 46.1 µM), inactives show at the top dose activity, positive = re-replication, usual class: activators | AID 624296 | hit rate 2.9% among 350,000; further: % of control where 0% means no effect; nearly all actives have a fitted effect of over 50% in size
ELG1 genotoxic: genotoxicity induction in ELG1-luciferase HEK293T cells. HEK293T ELG1-luciferase reporter, luminescence, 16 h. Potency, µM (highest dose often 46 µM), for the others: top-dose activity change, positive = activation, usual class: activators. hit rate 1.3% among 330,000; further: % of control where 0% means no effect; nearly all actives have a fitted effect of over 60% in size
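Reporter readout depends on ELG1 protein level, which increases with genetic stress. After 16 hr compound exposure at 37 °C, luciferase activity was quantified using ONE-Glo.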
p53 reactivation: re-activators of mutant p53; Potency, µM (titrated, usually from 92.2 µM), for the others: at the top dose activity change, positive = activation, actives largely listed as activators; hit rate 0.063% among 320,000; H1299 p53-A138V BP100-luciferase reporter, luminescence, 24 h; AID 504706; further: % of control where 0% means no effect; nearly all actives have a fitted effect of over 45% in size
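p53-null H1299 cells stably carrying temperature-sensitive p53-A138V and a BP100-luciferase reporter were pinned with compounds (4-point, 1:5 series) and held 24 hrs at 37 deg C. Luminescence was read 10 min after detection reagent.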
SW480 rerep: inducers of DNA re-replication in SW480 colon cancer cells; SW480 DNA re-replication, Hoechst DNA content imaging, 48 h; Potency, µM (highest dose often 46.1 µM), without a hit: at the top dose re-replication activation, actives largely listed as activators; hit rate 1.8% among 340,000; further: % of control where 0% means no effect; nearly all actives have a fitted effect of over 55% in size
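Quantitative HTS format with DMSO vehicle controls; 48 hr drug incubation at 37 C, then 40 min Hoechst staining and scanning imager measurement at 405 nm excitation.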
ELG1 FLuc counter: luciferase inhibition in cell-free luciferin readout for ELG1 hits. Potency, µM (highest dose often 46.1 µM), without a hit: at the top dose activity change, negative = inhibition, hits mostly inhibitors. hit rate 3% among 350. cell-free firefly luciferase luminescence counter-screen, ViewLux. shares compounds with ELG1 repair inh; further: on the % scale 0 is the no-effect control and ±100 the full control effect
ELG1-Luc inh: confirmation of human ELG1-dependent DNA repair inhibitors; shares compounds with ELG1 repair inh; HEK293T ELG1-luciferase levels, luminescence; cells co-treated with 5-fluorouridine; Potency, µM (titrated, usually from 46.1 µM), inactives show top-dose activity change, negative = inhibition, usual class: inhibitors; hit rate 68% among 670; further: on the % scale 0 is the no-effect control and ±100 the full control effect; nearly all actives have a fitted effect of over 55% in size
ELG1 MMS Luc: MMS-stimulated human ELG1 repair inhibition, confirmed | hit rate 53% among 670 | Potency, µM (top dose mostly 46.1 µM), without a hit: at the highest dose activity change, negative = inhibition, usual class: inhibitors | shares compounds with ELG1 repair inh | HEK293T luciferase-tagged ELG1 level, MMS stimulated; further: on the % scale 0 is the no-effect control and ±100 the full control effect; nearly all actives have a fitted effect of over 60% in size
ELG1 5-FU: confirmation of ELG1 repair inhibitors: viability with 5FU; shares compounds with ELG1 repair inh; cell viability with 5-FU, ELG1-dependent repair; Potency, µM (doses to about 46.1 µM), for inactives: at the top dose activity change, negative = viability loss, usual class: cytotoxic; 670 tested, under 10 active;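 further: ELG1-luc HEK293T cells cotreated with 5-fluorouridine at 10 µM final; viability measured 16 h after compound addition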
ELG1 MMS viab: confirmation of ELG1 repair inhibitors: viability with MMS; shares compounds with ELG1 repair inh; Cell viability with MMS, ELG1-dependent DNA repair; Potency, µM (highest dose often 46.1 µM), for the others: at the top dose activity change, negative = viability loss, usual class: cytotoxic; hit rate 33% among 670; AID 624251;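 further: ELG1-luc HEK293T cells co-treated with 10 µM MMS; viability read 16 h after compound addition; on the % scale 0 is the no-effect control and ±100 the full control effect; nearly all actives have a fitted effect of over 60% in size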
ELG1 unstim viab: counter-screen for ELG1 repair inhibitors: unstimulated cell viability | shares compounds with ELG1 repair inh | cell viability counter-screen, unstimulated, luminescence | Potency, µM (titrated, usually from 45.9 µM), for the others: top-dose activity change, negative = loss of viability, usual class: cytotoxic | hit rate 8% among 900 | AID 624252;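 further: compound exposure lasted 16 hours before reading; on the % scale 0 is the no-effect control and ±100 the full control effect; nearly all actives have a fitted effect of over 55% in size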
FLuc enzyme: inhibits purified firefly luciferase, counter-screen for ELG1 hits; Potency, µM (series often up to 57.5 µM), for the others: top-dose activity, negative = inhibition, usual class: inhibitors; AID 624253; hit rate 10% among 350; shares compounds with ELG1 repair inh; purified firefly luciferase, luminescence counter-screen; further: on the % scale 0 is the no-effect control and ±100 the full control effect
* marks the source's active call; other numbers are inactive results; ? = inconclusive; / = not tested or not shown. The call rests on the fitted dose curve; in most records, active means well fitted curve in the direction sought with a large enough effect; inconclusive means small, poorly fitted or top-dose-only effect, or another doubt; inactive means no such curve, though single readings can be large; an effect the other way counts as inactive or inconclusive. Potency means the concentration at half of the fitted maximal effect.

SMILES	ELG1 repair inh	AT treatment	MCF10A rerep	ELG1 genotoxic	p53 reactivation	SW480 rerep	ELG1-Luc inh	ELG1 MMS Luc	ELG1 5-FU	ELG1 MMS viab	ELG1 unstim viab	others
Cc1c(C(=O)Nc2ccc(F)cc2)oc2ccc(S(=O)(=O)N3CCC4(CC3)OCCO4)cc12	11.6µM*	-1.5%	16.1%	-15.0%	-6.2%	0.4%	7.06µM*	22.3µM*	?	25µM*	?	ELG1 FLuc counter=?;FLuc enzyme=-2.7%
CC(Sc1ccc2ccccc2c1)C(=O)NC(N)=O (stereo not given)	-4.7%	8.0%	-0.6%	1.2%	-0.3%	2.3%	/	/	/	/	/
COC(=O)c1ccc2c(=O)n(CCCCCC(=O)N3CCN(c4ccccc4)CC3)c(=O)[nH]c2c1	7.31µM*	/	14.6µM*	-32.0%	2.8%	-3.2%	8.89µM*	7.92µM*	?	9.97µM*	19.9µM*	ELG1 FLuc counter=22.3µM*;FLuc enzyme=-2.3%
CCCCn1c(N)c(N(CCC(C)C)C(=O)COC(=O)/C=C/c2ccc(F)cc2)c(=O)[nH]c1=O	-15.0%	11.4%	?	18.6%	1.6%	22.8%	/	/	/	/	/
COc1ccc(Cl)cc1NC(=O)CN(C)C1CCCCC1	-4.4%	6.8%	0.3%	-1.2%	4.6%	8.1%	/	/	/	/	/
COc1cccc(-c2nc(CS(=O)(=O)CC(=O)NCCc3ccccc3)c(C)o2)c1	4.61µM*	-2.3%	2.9%	-4.0%	-13.2%	-12.0%	?	-4.3%	?	-0.7%	-8.7%
Cc1noc(C)c1COc1ccccc1C(=O)N1CCN(c2cccc(Cl)c2)CC1	9.2µM*	7.7%	4.5%	-0.5%	-6.3%	?	/	/	/	/	/
O=C(Nc1ccc(N2CCOCC2)cc1)c1cccc(S(=O)(=O)N2CCCCCC2)c1	3.26µM*	0.8%	-6.4%	-2.4%	-1.3%	-4.2%	?	7.91µM*	-0.6%	7.91µM*	?
COc1cccc(/C=C/C(=O)OCC(=O)c2ccccc2)c1OC	?	-4.0%	-5.4%	?	?	-6.2%	/	/	/	/	-3.0%
